High-throughput results (PubChem BioAssay)
Only some compounds are listed: those with a hit (about 2.6% of all), similar ones and a draw of the others.
Cruzain Triton – blocks cruzain activity in presence of Triton detergent. AID 1478. Potency, µM, for the others: max response, negative = inhibition, actives largely listed as inhibitors. purified cruzain, Z-FR-AMC fluorescence, 0.01% Triton. P25779. actives 0.43% (n = 200,000);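 also: plate controls were neutral wells for no effect and buffer without enzyme for full effect; nearly all actives have a fitted effect of over 40% in size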
Target sequence (P25779 123-467 limits assumed): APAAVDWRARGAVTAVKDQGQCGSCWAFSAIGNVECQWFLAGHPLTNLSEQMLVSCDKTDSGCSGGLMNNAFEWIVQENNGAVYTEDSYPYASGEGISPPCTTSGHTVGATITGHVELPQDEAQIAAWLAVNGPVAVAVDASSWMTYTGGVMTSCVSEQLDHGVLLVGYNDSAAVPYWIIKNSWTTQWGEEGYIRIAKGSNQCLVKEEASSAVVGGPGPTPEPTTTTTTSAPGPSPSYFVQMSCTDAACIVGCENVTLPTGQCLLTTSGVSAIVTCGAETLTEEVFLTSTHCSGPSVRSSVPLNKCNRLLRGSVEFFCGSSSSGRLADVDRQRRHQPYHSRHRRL
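Compounds were screened in titration against cruzain (1.5 nM) with 0.01% Triton X-100 to counter colloidal aggregation. Activity was the AMC fluorescence increase over 60 s after adding 2 uM Z-FR-AMC at pH 5.5.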
Cruzain noTriton – cruzain (T. cruzi) inhibition without detergent. P25779. purified cruzain, Z-FR-AMC fluorescence, no detergent. Potency, µM, for inactives: max response, negative = inhibition, hits mostly inhibitors. actives 2.3% (n = 200,000). AID 1476;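 also: plate controls were enzyme without inhibitor for no effect and buffer without enzyme for full effect; nearly all actives have a fitted effect of over 40% in size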
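Detergent-free condition (0.00005% Triton X-100) in acetate buffer pH 5.5 with DTT. 1.5 nM enzyme and compound were pre-mixed 15 min, then 2 uM Z-FR-AMC substrate added; reaction progress from fluorescence change between first and third reads (60 s).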
* hit, by the source's call; ? = inconclusive. Calls follow the shape of the dose curve; as a rule, active = well fitted curve in the direction sought with a large enough effect; inconclusive = small, poorly fitted or top-dose-only effect, or another doubt; inactive = no such curve, though single readings can be large; an effect the other way counts as inactive or inconclusive. Potency is read from the fitted curve at half-maximal effect.

SMILES	Cruzain Triton	Cruzain noTriton
COn1c2c(c3c4nonc4ccc31)CCCC2	-9%	-3%
Cc1ccc(OCCSCc2nc3ccccc3[nH]2)cc1	-20%	-9%
COCC(=O)Nc1ccc(Nc2ccccc2)cc1	5%	25µM*
O=C(CNC(=O)c1ccc(Cl)cc1)OCC(=O)c1ccc2c(c1)OCCO2	8.9µM*	10µM*
O=C(O)c1cccc(C[C@H](Br)C(=O)O)c1	5%	11%
N#Cc1cc(-c2ccc(Cl)cc2)cn(Cc2c(Cl)cccc2Cl)c1=O	0%	-23%
CC[C@H](C)[C@H](NC(=O)[C@H](Cc1ccc(O)cc1)NC(=O)[C@@H](N)C(C)C)C(=O)N[C@@H](Cc1cnc[nH]1)C(=O)N1CCC[C@H]1C(=O)N[C@@H](Cc1ccccc1)C(=O)O	14µM*	16µM*
C[C@@]1(C(NC(=O)Cc2ccccc2)c2ccc(-c3ccccc3)cc2)C[C@H]1C1CCCCC1 (some centres not stated)	4%	3%
COc1ccc(/C=N/NC(=O)CCSc2nc3ccccc3s2)cc1OC	-10%	?
Cc1ccc(CNC(=O)Cc2nc3nc(C)cc(C)n3n2)cc1	1%	-5%
Cc1cc(C)cc(OCC(=O)Nc2ccc(N3CCN(S(C)(=O)=O)CC3)cc2)c1	-1%	16µM*
COc1ccc(C(=O)Oc2cccc(/C=N/NC(N)=S)c2)cc1	?	16µM*
Cc1cccc(OCC(=O)Nc2ccc(N3CCN(S(C)(=O)=O)CC3)cc2)c1C	8%	13µM*
COc1cc(/C=C/C(=O)OCC(=O)Nc2cc(C(F)(F)F)ccc2N2CCOCC2)ccc1O	-6%	-7%
O=C(C1=NN(c2ccccc2)C2C(=O)N(c3ccccc3)C(=O)C12)c1ccccc1 (configuration not stated)	-4%	-23%
COc1ccc(-n2c(=O)cc(N3CCN(c4ccccc4)CC3)[nH]c2=O)cc1	5%	-3%
NC(=S)N=Nc1c(O)[nH]c2ccccc12	?	13µM*
O=C(CSc1nc(=O)n(CCN2CCOCC2)c2c1CCC2)Nc1ccccc1	-3%	9%
Nc1nonc1-c1nc2ccccc2n1Cc1c(Cl)cccc1Cl	-4%	25µM*
CCn1c(=O)c(C(=O)Nc2ccccc2S(N)(=O)=O)c(O)c2ccccc21	-4%	?
O=c1cc(-c2ccc(O)c(O)c2)oc2ccccc12	-24%	?
COc1cccc(C2CC(c3cccs3)=NN2C(=O)CSc2nc3ccccc3s2)c1OC (configuration not stated)	?	13µM*
COc1ccc(NC(=O)c2ccc(CN(c3cc(Cl)ccc3C)S(=O)(=O)c3ccccc3)cc2)cc1OC	1%	?
Cc1ccc(C(=O)NC(=S)N2CCN(c3ccc([N+](=O)[O-])cc3)CC2)cc1	-8%	14%
C/C(=N\NC(=O)c1ccc(CN(C)S(=O)(=O)c2ccc(C)cc2)cc1)c1ccc(OC(F)F)cc1	-2%	4%
SMILES	Cruzain Triton	Cruzain noTriton
Cc1ccc(NC(=O)Cn2c(=O)n(CCCCC(=O)NCCc3ccc(Cl)cc3)c(=O)c3ccccc32)cc1	-3%	-3%
Cc1ccc(CC(NC(=O)c2ccccc2)C(=O)N2CCCC2C(=O)O)cc1 (configuration not stated)	2%	0%
Cc1ccc(S(=O)(=O)N(C)c2ccc(OCC(=O)Nc3nc(-c4ccccc4)cs3)cc2)cc1	-1%	7.9µM*
N=C1SC(c2ccccc2)C(=O)N1c1ncc(Cc2ccccc2)s1 (configuration not stated)	2%	7.9µM*
Cc1cccc(NC(=O)CSc2nc(=O)n(Cc3ccncc3)c3c2CCC3)c1C	-3%	-2%
CCN1C(=O)c2ccccc2Sc2ccc(NC(=O)Nc3ccc(Br)c(C)c3)cc21	-2%	7.9µM*
Cc1nc(NC(=O)CSc2nnc(-c3ccccc3)c(-c3ccccc3)n2)c(Cl)cc1Cl	-13%	?
O=C1CCCC2=C1C(c1cn(-c3ccccc3)nc1-c1cccs1)c1c([nH]c(=O)[nH]c1=O)N2 (configuration not stated)	14µM*	13µM*
O=C(Nc1ccc(C(=O)OCc2cc(=O)n3c4c(sc3n2)CCCC4)cc1)c1ccc(F)cc1	0%	5%
O=c1cc(CSc2ccccc2)[nH]c(=S)[nH]1	3%	-3%
Cc1ccc(C(=O)c2cn(Cc3ccccc3)c3nc(C)ccc3c2=O)cc1	-8%	?
CCCn1cc(S(=O)(=O)c2ccc(OCC)cc2)c(=O)c2cc(C)ccc21	-3%	-5%
O=C(COC(=O)c1ccccc1OCC(=O)Nc1ccc(Br)cc1)Nc1ccccc1	1%	13µM*
Cc1ccc(Cl)cc1NC(=O)Cn1c(=O)n(Cc2ccccc2)c(=O)c2oc3ccccc3c21	-1%	-15%
COc1ccc(Cn2ccc3nc(C)c(C(=O)Nc4ccc(OC)c(OC)c4)cc3c2=O)cc1	0%	-3%
Cc1ccc2c(CC(=O)Nc3c(C(=O)c4ccc(F)cc4)oc4ccccc34)coc2c1	-2%	-22%
C=CCn1c(SCc2cc(C(C)=O)ccc2OCC)nc2ccccc2c1=O	14µM*	?
Cc1ccc2c(c1)NC(c1cccnc1)=NC(c1ccc(F)cc1)=N2	-4%	5%
COc1cccc(C2c3c(oc4ccc(C)cc4c3=O)C(=O)N2CCCN2CCOCC2)c1OC (configuration not stated)	-5%	-5%
COc1ccc(CCNC(=O)Cc2c(C)c3c(cc(C)c4c(C)coc43)oc2=O)cc1OC	1%	5%
Cc1cccc(Nc2nc3c(S(=O)(=O)c4ccccc4)nnn3c3ccccc23)c1	-3%	25µM*
CC(C)c1cnc2c(c1SCC(=O)Nc1ccc(OC(F)(F)F)cc1)c(=O)n(C)c(=O)n2C	0%	-5%
Cc1ccc(C)c(N2CCN(S(=O)(=O)c3ccc4[nH]c5c(c4c3)CCCCC5)CC2)c1	0%	7.9µM*
Cc1ccc(C(=O)ON=C2CCN(c3ccc([N+](=O)[O-])cc3)CC2)cc1	-3%	32µM*
Cc1ccc(-c2nnc(SCC(=O)NC3CCCC3)nc2-c2ccc(C)cc2)cc1	?	13µM*
SMILES	Cruzain Triton	Cruzain noTriton
Cc1cc(C)c(NC(=O)CN2c3ccccc3S(=O)(=O)c3ccccc32)c(C)c1	-6%	-28%
CCOC(=O)N1CCN(C(=O)CSc2nc3c(cnn3-c3ccccc3)c(=O)[nH]2)CC1	0%	3%
COC(=O)c1ccc(Sc2ccc(C)cc2)c(N)c1	-1%	-5%
COc1ccc(N2CCN(c3ncnc4c3cnn4-c3ccc(F)cc3)CC2)cc1	0%	5%
COCCn1c(C)cc(C(=O)COC(=O)CNC(=O)c2ccccc2)c1C	?	-30%
CC1=CN2C(=N)/C(=C/c3ccco3)C(=O)N=C2S1	-8%	-9%
O=C1Nc2ccccc2Oc2cc(Oc3ccccc3)ccc21	-11%	-28%
CCOc1cccc2cc(C(=O)N3CCc4ccccc43)c(=O)oc12	3%	16µM*
Cc1ccc(NC(=S)NC(NC(=O)c2ccccc2)C(Cl)(Cl)Cl)c(C)c1 (configuration not stated)	-9%	6%
O=C(CSc1nnc(-c2ccc(Cl)cc2)c(-c2ccc(Cl)cc2)n1)NC1CCCC1	-8%	-9%
O=C(NCc1ccc(F)cc1)c1ccc(NC(=O)N2CC3CCCN3c3ccccc32)cc1 (configuration not stated)	-3%	?
O=C(CSc1nc2ccccc2o1)N1c2ccccc2Sc2ccccc21	-2%	?
